# Screening results: PubChem, several laboratories
# CYP2C19 activ: human CYP2C19 activators, primary screen, biochemical, luminescence; Cytochrome P450 2C19 (Homo sapiens), P33261; recombinant CYP2C19, luciferin-H EGE luminescence; active compounds read high; 0 = fully inhibited enzyme, 1 = untreated enzyme; 96,000 tested, under 10 active; activation factor at 5 µM; AID 1025, 2008;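 active = activation factor of at least 2 at 5 µM in the primary screen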;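 also: 0 = wells with 2.5 mM tranylcypromine and 1 = vehicle-only wells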
# CYP2C9 activ: human CYP2C9 activators, primary screen, biochemical, luminescence; recombinant CYP2C9, luciferin-H conversion; active compounds read high; factor 1 = untreated enzyme, 0 = blocked; activation factor at 5 µM; 96,000 tested, 1.4% active; AID 1024, 2008;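 active = activation factor of 2 or more for CYP2C9 at a 5 µM dose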;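 also: 0 = sulfaphenazole-blocked wells and 1 = vehicle-only wells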
# Target sequence (P11712 whole entry, looked up): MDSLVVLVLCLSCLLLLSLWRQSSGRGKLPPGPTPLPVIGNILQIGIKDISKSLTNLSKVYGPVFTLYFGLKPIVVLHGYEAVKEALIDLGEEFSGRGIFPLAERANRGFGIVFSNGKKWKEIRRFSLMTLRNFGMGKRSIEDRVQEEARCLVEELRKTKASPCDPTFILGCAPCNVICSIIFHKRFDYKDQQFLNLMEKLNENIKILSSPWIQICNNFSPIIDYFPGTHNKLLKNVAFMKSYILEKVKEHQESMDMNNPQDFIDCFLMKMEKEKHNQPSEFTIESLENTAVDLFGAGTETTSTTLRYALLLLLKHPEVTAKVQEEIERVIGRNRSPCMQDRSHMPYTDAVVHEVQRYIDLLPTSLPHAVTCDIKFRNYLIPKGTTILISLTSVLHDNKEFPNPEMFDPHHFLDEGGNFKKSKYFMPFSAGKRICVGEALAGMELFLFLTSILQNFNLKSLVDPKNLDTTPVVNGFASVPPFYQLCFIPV
# Measles CPE: compounds protecting cells from measles virus cytopathic effect, primary screen, measles RdRp inhibitor project, single point, MLSMR library, absorbance; Measles virus-infected cells, CPE protection; protection (pct of control), % at 4 µM; 140,000 tested, 1.5% active; in the data active = protection mostly above about 24%, no sharp cut-off; inactive = mostly below about 26%
# CYP2C9 inh: blockers of cytochrome P450 2C9 activity – biochemical, luminescence, ADME assay, primary screen | P11712 | CYP2C9 Supersomes, luciferin-H conversion | inhibition, % at 5 µM | 96,000 tested, 20% active | AID 777, 2007;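 active = blocking of liver enzyme CYP2C9 beyond about 50% at 5 µM, limit read from the data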
# CYP2C19 inh: blockers of cytochrome P450 2C19 activity – biochemical, luminescence, ADME assay, primary screen; P33261; CYP2C19 Supersomes, luciferin-H EGE luminescence, 30 min; inhibition, % at 5 µM; 96,000 tested, 21% active;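 active = CYP2C19 inhibition above a set limit at 5 µM in the primary screen, cut at about 50% in these data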;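 also: plate controls were negative control wells for no effect and 2.5 mM tranylcypromine positive control for full effect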
# * = called active by the depositor; . = no result shown. Hits are enriched below; roughly 22% of the tested compounds scored in any of these assays.
SMILES,CYP2C19 activ,CYP2C9 activ,Measles CPE,CYP2C9 inh,CYP2C19 inh
COc1ccc(OCCCn2c(=O)oc3ccccc32)cc1,.,.,30,.,.
COC(=O)c1sc(NC(=O)c2ccc(Cn3cc(Cl)cn3)o2)c(C#N)c1C,0.5,0.3,6,75*,47
COc1cc(NC(=O)c2ccco2)c(OC)cc1NC(=O)Nc1ccccc1Cl,0.2,0.4,15,60*,85*
Cc1ccc(C(=O)c2ccc([N+](=O)[O-])cc2)cc1C,0.8,0.7,20,26,22
Cn1nnnc1Sc1ncnc2scc(-c3ccccc3)c12,0.5,0.3,23,66*,46
O=C(O)c1cc2n(n1)C(C(F)(F)F)CC(c1ccco1)N2 (configuration not stated),0.9,0.4,2,62*,5
CCOC(=O)C1CCCN(C(=O)Cc2c(C(=O)O)[nH]c3ccccc23)C1 (configuration not stated),1,0.9,8,7,-4
O=C(c1noc2c1CCc1ccccc1-2)N1CCOCC1,0.9,3.2*,4,-216,12
COc1ccccc1S(=O)(=O)Cc1ccc(C(=O)NC2CCCCC2)o1,0.9,0.9,.,7,7
COc1ccccc1NC(=O)N1CCc2[nH]c3ccc(Cl)cc3c2C1,0.7,1.6,2,-60,30
O=[N+]([O-])c1ccccc1CNc1ccc(F)c(Cl)c1,.,.,7,.,.
C=CCn1c(CNc2ccccc2)nnc1SCC(=O)N/N=C/c1ccc(O)cc1O,0.5,0.9,6,10,48
COc1cc(C(=O)NC(=S)Nc2cccc(-c3cc4ccccc4oc3=O)c2)cc(OC)c1OC,0.8,0.3,9,68*,22
Cc1nn(Cc2ccccc2)c(Cl)c1/C=N/NC(=O)c1cccnc1,.,.,11,.,.
COc1ccc(OCCOC(=O)Nc2ccccc2)cc1,0.2,0.6,2,45,82*
CCOC(=O)CCc1c(C)c2ccc(OCC)c(C)c2oc1=O,0.7,0.9,6,14,25
OCC#CCSc1nnc(-c2ccncc2)o1,0.8,1.1,5,-6,23
CC1(C)CC(=O)C2=C(C1)OC(N)=C(C#N)C2C1C=CCCC1 (configuration not stated),0.7,0.4,15,60*,30
COc1cc(OC)c(NC(=O)Cn2cccc2)cc1Cl,0.6,0.8,36,22,39
O=C(CNS(=O)(=O)c1cccs1)N1CCN(c2ccccn2)CC1,1,1.2,4,-17,2
O=C(N/N=C/c1cccc(OCc2ccccc2)c1)c1cccs1,0.7,0.2,7,83*,26
CCC(C)N(C(=O)CSc1nc(-c2ccccc2)cs1)C1CCS(=O)(=O)C1 (configuration not stated),0.9,2.5*,2,-153,12
CCC(C)NCCCOc1ccc(Cl)cc1C(C)(C)C (configuration not stated),.,.,13,.,.
CCOC(=O)NC(Nc1nc2ccccc2s1)(C(=O)OCC)C(F)(F)F (configuration not stated),0.1,0.2,9,83*,93*
O=C(COc1ccc(/C=N/NS(=O)(=O)c2ccccc2)cc1)Nc1ccc(F)cc1,0.8,0.4,48,65*,17
SMILES,CYP2C19 activ,CYP2C9 activ,Measles CPE,CYP2C9 inh,CYP2C19 inh
O=C1CN(C(=O)COC(=O)c2ccccc2NCc2ccco2)c2ccccc2N1,0.4,0.6,9,40,56*
CCCCNS(=O)(=O)c1ccc2nc(SCC(=O)Nc3cccc(F)c3)[nH]c2c1,.,.,3,.,.
COc1ccc(CCNC2CC(=O)N(CCc3ccccc3)C2=O)cc1 (configuration not stated),0.3,0.7,6,34,70*
Cc1cc(C)n(-c2ncnc3sc4c(c23)CC(C)CC4)n1 (configuration not stated),0.1,0.5,2,49,88*
CC(=O)Nc1c(C(=O)N2CCN(c3ccccn3)CC2)cnn1-c1ccc(C)cc1,.,.,2,.,.
Cc1nc2ccc(NC(=O)N3CCN(c4ccccn4)CC3)cc2s1,0.8,0.2,18,80*,22
